Data: PubChem BioAssay
Activity calls are given as the source filed them. Unless noted, the rule behind the calls is not given here.

Columns and labels:
[1] = tested on: XIP peptide (Xip251-270) binding; assay: small-molecule binders of XIP peptide, primary screen, biochemical, small-molecule microarray, fluorescence 635/667 nm, 0.1 µg/mL protein (AID 1182); settings: fluorescent protein binding, 635 nm, higher = more signal, called active from +8 up or from −8 down
XIP peptide (Xip251-270) = assay: small-molecule binders of XIP peptide, primary screen, biochemical, small-molecule microarray, fluorescence 635/667 nm, 0.5 µg/mL protein (AID 1183); settings: small-molecule microarray binding, fluorescence 635 nm; higher = more signal
[2] = Plasmodium falciparum growth inhibition, primary screen, strain 3D7, DAPI fluorescence, 100 nL (AID 1184);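 note: parasites grown inside human red blood cells in medium with human serum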; settings: P. falciparum 3D7 growth, 3 d, higher = more signal
[3] = molecular target: Homeobox protein Hox-A13 (Mus musculus) (UniProt Q62424); assay: inhibitors of HoxA13-DNA binding, primary screen, biochemical, fluorescence polarization, labeled oligonucleotide (AID 1185); settings: 15 min, higher = more signal, called active from +8 up or from −8 down
Sequence of Homeobox protein Hox-A13 (Mus musculus) (Q62424 whole entry, looked up): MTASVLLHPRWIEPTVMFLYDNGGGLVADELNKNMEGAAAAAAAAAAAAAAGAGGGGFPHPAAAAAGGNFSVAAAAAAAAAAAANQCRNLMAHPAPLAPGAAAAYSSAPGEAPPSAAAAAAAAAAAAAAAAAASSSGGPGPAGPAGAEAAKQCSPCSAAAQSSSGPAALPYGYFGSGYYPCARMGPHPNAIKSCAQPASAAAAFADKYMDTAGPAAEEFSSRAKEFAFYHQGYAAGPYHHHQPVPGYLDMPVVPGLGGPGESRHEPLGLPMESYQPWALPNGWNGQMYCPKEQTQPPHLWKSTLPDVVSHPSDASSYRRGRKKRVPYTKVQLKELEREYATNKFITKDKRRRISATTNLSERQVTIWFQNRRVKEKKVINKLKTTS

[4] = inhibitors of hydroxyurea-induced Chk1 phosphorylation, primary screen, imaging, HeLa, phospho-Chk1 antibody, percent positive cells (AID 1186); settings: hydroxyurea-induced phospho-Chk1 immunofluorescence imaging, higher = more signal
[5] = inhibitors of hydroxyurea-induced Chk1 phosphorylation, primary screen, imaging, HeLa, phospho-Chk1 nuclear intensity (AID 1187); settings: hydroxyurea-induced phospho-Chk1 immunofluorescence imaging, higher = more signal

Structure (SMILES)	composite z-score [1]	composite z-score (XIP peptide (Xip251-270))	z-score [2]	z-score [3]	z-score [4]	z-score [5]
COCCOC(=O)N1C(=O)[C@@]2(c3cc(C#CCCO)ccc31)[C@H](c1ccccc1OCCO)N1[C@H](c3ccccc3)[C@H](c3ccccc3)OC(=O)[C@H]1[C@@H]2C(=O)N1CCCCCCC1	0.783 (inactive)	0.759	-2.25	3.84 (inactive)	-0.304 (inactive)	-0.387 (inactive)
CN1C(=O)[C@@H]2[C@@H](CC(COc3ccccc3)=C([C@H](O)CCc3ccccc3)[C@@H]2CO)C1=O	-0.221 (inactive)	0.365	-0.0804	-6.39 (inactive)	-1.25 (inactive)	-1.34 (inactive)
CN(C)C(=O)[C@@]1(Cc2ccccc2)COC(c2ccc(OCCCO)cc2)=N1	0.205 (inactive)	0.845	-0.627	-6.02 (inactive)	-1.01 (inactive)	-1.03 (inactive)
CCCCNC(=O)c1ccc(C#C[Si](C(C)C)(C(C)C)C(C)C)c(OC(C)=O)c1	-0.211 (inactive)	0.413	-2.74	-2.16 (inactive)	0.0917 (inactive)	0.331 (inactive)
O=C1OCCC=C[C@H]2OC34C=CCN(c5ccc(Cl)cc5)C(=O)[C@H]3N(CCCCCCO)C(=O)[C@@H]4C12 (stereo not given in full)	0.43 (inactive)	-0.619	-0.278	-5.62 (inactive)	-0.301 (inactive)	0.116 (inactive)
COc1cccc(/C=C(\C#N)C(=O)Nc2c(C)n(C)n(-c3ccccc3)c2=O)c1	0.0887 (inactive)	0.438	0.393	-0.75 (inactive)	-0.252 (inactive)	-0.13 (inactive)
CCOC(=O)C1=CCN(S(=O)(=O)c2ccc(C)cc2)C1c1ccccc1 (stereo not given)	0.866 (inactive)	0.805	-0.584	-3.71 (inactive)	0.607 (inactive)	0.346 (inactive)
C=CCOC(=O)[C@H]1[C@@H]2C(=O)O[C@@H](c3ccccc3)[C@@H](c3ccccc3)N2[C@@H](c2ccc(OCCOC(=O)[C@H]3C[C@H]4C(=O)N[C@@H](CCCCNC(C)=O)C(=O)N4[C@H]3c3cccc(OCCO)c3)cc2)[C@]12C(=O)Nc1ccc(I)cc12	0.996 (inactive)	0.68	-1.61	2.36 (inactive)	-0.138 (inactive)	0.239 (inactive)
C=CCNC(=O)[C@@H]1[C@H]2C(=O)O[C@H](c3ccccc3)[C@H](c3ccccc3)N2[C@H](c2ccc(O)cc2)[C@@]12C(=O)Nc1ccc(C#CCC(C(=O)OC)C(=O)OC)cc12	1.03 (inactive)	0.729	-1.84	-2.97 (inactive)	-0.267 (inactive)	-0.625 (inactive)
C=CCC(OC(C)=O)[C@@H]1[C@@H](N(Cc2cccc3ccccc23)C(=O)Cc2ccc(F)cc2)c2cc(OCCCO)ccc2N1C(=O)c1ccc(-c2ccccc2)cc1 (stereo not given in full)	-1.31 (inactive)	-1.14	-1.69	-1.09 (inactive)	0.19 (inactive)	-0.39 (inactive)
CN(C)CCCC[C@@H]1NC(=O)[C@@H]2C[C@H](C(=O)O)[C@H](c3cccc(OCCO)c3)N2C1=O	1.02 (inactive)	0.0695	-0.286	-3.07 (inactive)	0.043 (inactive)	0.313 (inactive)
CC(C)(C)OC(=O)CC[C@]12N=C(c3ccc(OCCCO)cc3)O[C@H]1c1ccccc1N(Cc1ccccc1)C2=O	-0.326 (inactive)	0.802	-2.21	-0.817 (inactive)	-0.022 (inactive)	0.363 (inactive)
C=CCNC(=O)[C@H]1[C@@H]2C(=O)O[C@@H](c3ccccc3)[C@@H](c3ccccc3)N2[C@@H](c2ccc(OCCO)cc2)[C@]12C(=O)N(C(=O)OCCOC)c1ccc(C#Cc3ccc(OC)cc3)cc12	0.0294 (inactive)	0.719	-2.38	4.25 (inactive)	-0.499 (inactive)	-0.744 (inactive)
COCCOC(=O)N1C(=O)[C@@]2(c3cc(C#CCC(C(=O)OC)C(=O)OC)ccc31)[C@H](c1ccc(O)cc1)N1[C@H](c3ccccc3)[C@H](c3ccccc3)OC(=O)[C@H]1[C@@H]2C(=O)NC[C@H](O)c1ccccc1	0.398 (inactive)	0.465	-0.474	-2.44 (inactive)	0.101 (inactive)	0.524 (inactive)
CCCNC(=O)[C@@]1(C)c2ccccc2C(=O)N(Cc2ccccc2)[C@H]1c1ccc(CO)cc1	0.952 (inactive)	0.355	-0.804	-1.91 (inactive)	-0.558 (inactive)	-0.579 (inactive)
CC(C)C(=C=CC[C@H](O)c1cccc(OCCO)c1)CCO	0.675 (inactive)	0.0075	0.585	-1.92 (inactive)	0.0348 (inactive)	0.549 (inactive)
CCCCC(=C=CC[C@H](O)c1ccc(OCCO)cc1)C[C@H](O)c1cc(Cl)cc(Cl)c1O	-0.0399 (inactive)	0.416	-1.51	-2.25 (inactive)	-0.0695 (inactive)	-0.301 (inactive)
COc1ccc([Si](C)(C)[C@@H]2[C@@H](CC(=O)N3Cc4ccccc4C[C@H]3CO)O[C@]3(C(=O)N(c4ccccc4)c4ccccc43)[C@H]2C)cc1	3.93 (inactive)	0.546	-2.38	-4.85 (inactive)	-0.0103 (inactive)	-0.192 (inactive)
O=C1c2ccccc2[C@](Cc2ccccc2I)(C(=O)NC2CC2)[C@H](c2ccc(CO)cc2)N1Cc1ccccc1C(F)(F)F	0.135 (inactive)	0.59	-1.89	-4.02 (inactive)	-0.0771 (inactive)	-0.189 (inactive)
O=C(O)[C@@H]1C[C@@H]2C(=O)N3CCC[C@H]3C(=O)N2[C@@H]1c1cccc(OCCO)c1	2 (inactive)	0.932	-0.382	-2.19 (inactive)	0.299 (inactive)	-0.0384 (inactive)
CCc1cccc(NC(=O)O[C@H]2[C@H](OC(=O)Nc3ccccc3)[C@H](OC(=O)Nc3ccccc3)[C@@H](OC)O[C@@H]2CO)c1	1.54 (inactive)	0.829	-1.49	-5.74 (inactive)	0.156 (inactive)	0.628 (inactive)
COCCOC(=O)N1C(=O)[C@@]2(c3ccccc31)[C@H](c1ccccc1OCCO)N1[C@H](c3ccccc3)[C@H](c3ccccc3)OC(=O)[C@H]1[C@@H]2C(=O)N1CCCCCCC1	1.55 (inactive)	0.846	-2.01	2.31 (inactive)	0.203 (inactive)	0.424 (inactive)
COCCOC(=O)N1C(=O)[C@@]2(c3cc(C#CC4=CCCCC4)ccc31)[C@H](C(=O)N1CCCCCCC1)[C@H]1C(=O)O[C@H](c3ccccc3)[C@H](c3ccccc3)N1[C@@H]2c1ccc(OCCO)cc1	-0.404 (inactive)	0.56	-2.01	-15.8 (active)	0.0039 (inactive)	-0.192 (inactive)
C=CCC(OC(C)=O)[C@@H]1[C@@H](N(Cc2ccc(-c3cccc(C(F)(F)F)c3)o2)C(=O)Cc2ccc(OC)cc2)c2cc(OCCCO)ccc2N1C(=O)Cc1ccc2ccccc2c1 (stereo not given in full)	0.0389 (inactive)	0.625	-2.17	-1.9 (inactive)	0.162 (inactive)	0.375 (inactive)
C=CCN1C(=O)[C@@]2(O[C@@H](CCO)[C@H]([Si](C)(C)c3ccc(OC)cc3)[C@H]2C)c2cc(N3CCOC3=O)ccc21	0.341 (inactive)	0.68	-2.39	-5.97 (inactive)	-0.0674 (inactive)	0.0448 (inactive)
COc1cc(NN2C(C(O)c3cc(OC)c(OC)c(OC)c3)C=CC3C(=O)N(c4ccccc4)C(=O)C32)cc(OC)c1OC (stereo not given)	0.692 (inactive)	0.552	-0.732	-4.86 (inactive)	1.06 (inactive)	0.889 (inactive)
O=C1O[C@H](c2ccccc2)[C@H](c2ccccc2)N2[C@H]1[C@@H](C(=O)O)[C@]1(C(=O)Nc3ccc(C#CC4(O)CCCCCC4)cc31)[C@H]2c1ccc(O)cc1	-0.203 (inactive)	0.194	0.361	-6.61 (inactive)	-0.308 (inactive)	-0.307 (inactive)
CN(C)C(=O)[C@@]1(CCC(=O)OC(C)(C)C)N=C(c2ccc(OCCCO)cc2)O[C@H]1c1ccccc1CN=[N+]=[N-]	1.14 (inactive)	0.316	-2.32	-5.91 (inactive)	0.234 (inactive)	0.422 (inactive)
O=C1C2C=CC(C(O)c3ccc(I)cc3)N(Nc3ccccc3)C2C(=O)N1c1ccccc1 (stereo not given)	0.393 (inactive)	0.702	0.83	-2.67 (inactive)	-0.007 (inactive)	-1.05 (inactive)
C=C[C@@H](C)[C@H](O)c1ccc(OCCO)cc1	0.313 (inactive)	0.0813	0.99	-0.166 (inactive)	0.485 (inactive)	0.739 (inactive)
